Source: PubChem (The Scripps Research Institute Molecular Screening Center)
FBW7 activator: FBW7 E3 ligase activators, primary screen, biochemical, AlphaScreen, human. F-box/WD repeat-containing protein 7 (Homo sapiens), Q969H0. AlphaScreen FBW7–phospho-cyclin E peptide binding, activator screen. normalized activity (activation), % at 26.1 µM. hit rate 0.13% among 650,000. AID 1259310, 2017; in the data active = normalized activity above about 1.9%;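 also: purified mutant Fbw7 with reduced substrate affinity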
MITF primary: MITF inhibitors, primary screen, biochemical, AlphaScreen, human. AlphaScreen MITF homodimerization, bead proximity signal. inhibition, % at 2.6 µM. hit rate 0.91% among 650,000. AID 1259374, 2018; in the data active = inhibition above about 50%
Target sequence (O75030 whole entry, looked up): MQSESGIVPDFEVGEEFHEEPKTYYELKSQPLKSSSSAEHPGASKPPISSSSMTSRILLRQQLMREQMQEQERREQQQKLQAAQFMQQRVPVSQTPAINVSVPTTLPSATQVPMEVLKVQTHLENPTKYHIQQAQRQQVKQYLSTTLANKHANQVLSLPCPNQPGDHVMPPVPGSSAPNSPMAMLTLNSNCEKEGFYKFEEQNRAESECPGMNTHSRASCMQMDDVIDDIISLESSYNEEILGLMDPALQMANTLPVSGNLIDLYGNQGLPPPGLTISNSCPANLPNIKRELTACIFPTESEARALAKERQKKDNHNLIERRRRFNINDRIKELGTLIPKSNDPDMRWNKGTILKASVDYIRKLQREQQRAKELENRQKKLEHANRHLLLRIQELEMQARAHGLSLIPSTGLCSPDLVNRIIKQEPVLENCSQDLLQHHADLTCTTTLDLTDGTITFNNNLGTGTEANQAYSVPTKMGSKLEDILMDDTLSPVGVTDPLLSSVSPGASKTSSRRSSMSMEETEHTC
GPR151 activ: activators of human GPR151, primary screen, cell-based, PathHunter beta-arrestin, luminescence; G-protein coupled receptor 151 (Homo sapiens), Q8TDV0; PathHunter beta-arrestin GPR151 cells; activation, % at 11.2 µM; hit rate 1% among 650,000; AID 1508602, 2020; in the data active = activation above about 4.9%
TEAD-YAP inh: TEAD-YAP interaction inhibition, primary screen, TEAD-YAP interaction inhibitor project, luminescence, HEK-TIYL cells; TEAD-Gal4/YAP UAS-luciferase luminescence; inhibition, % at 9.12 µM; hit rate 1.4% among 640,000; AID 1259422, 2018; in the data active = inhibition above about 32%
MITF inh conf: MITF inhibitors, retest of hits, confirmation, biochemical, AlphaScreen, triplicate. shares compounds with MITF primary. AlphaScreen MITF homodimerization, biotin/His-MITF beads. inhibition, % at 2.6 µM. hit rate 16% among 4,700. AID 1259372, 2018;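 active = inhibition above a cutoff derived from the DMSO control wells, cut at about 28% in these data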;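 also: inhibitors lower the bead chemiluminescence by keeping MITF from dimerizing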
AS interf DR: AlphaScreen optical interference compounds, dose response, counter-screen, biochemical, HTS. AlphaScreen optical interference counterscreen, cell-free. hit rate 6% among 480. shares compounds with MITF primary. IC50, µM; call rule not given here
AS interf ctr: AlphaScreen optical interference compounds, counter-screen for MITF inhibitor project, biochemical, triplicate; AID 1259376, 2018; LysRS AlphaScreen counterscreen, signal interference; hit rate 7.6% among 4,700; shares compounds with MITF primary; inhibition, % at 2.6 µM;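 active = inhibition above a cutoff derived from the DMSO control wells, cut at about 30% in these data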
Each line names hits and unclear results; the compound was inactive in the other large screens (follow-up assays come after a bar, where shown). Rows were chosen to be rich in hits. Some 3.4% of all compounds tested hit in one or more screens of this group.

COC(=O)c1ccc(OCCOCCN2CC(C)OC(C)C2)cc1 (configuration not stated)	MITF primary 52 | MITF inh conf inactive | AS interf ctr inactive
Cc1[nH]c(=O)[nH]c1C(=O)CCCCC(=O)OCC(=O)Oc1ccc2ccccc2c1	MITF primary 112 | MITF inh conf 111 | AS interf ctr 98
O=C(CNCc1ccco1)NCc1ccc2c(c1)OCO2	MITF primary 66.5 | MITF inh conf inactive | AS interf ctr inactive
O=C(NCc1ccco1)Nc1c[nH]c2cccnc2c1=O	MITF primary 58.9 | MITF inh conf 81.4 | AS interf ctr 87.1
O=C(N/N=C/c1cc(O)ccc1Br)c1ccncc1	MITF primary 114, TEAD-YAP inh 77 | MITF inh conf 120 | AS interf ctr 100
COC(=O)C1=C(C(=O)OC)[C@@H]2N(Cc3ccccc3)c3ccccc3[C@@]23C[C@@H](CO)N(C(=O)NC2CCCCC2)C3=N1	none (no result: TEAD-YAP inh)
O=C(O)CNCc1nc2ccccc2[nH]1	MITF primary 80.7 | MITF inh conf 75.8 | AS interf ctr 100.3
COC(=O)CCCC[C@H]1SC[C@H]2NC(=O)N[C@H]21	none
COc1ccc(C(=O)n2nc(N)c3cc4ccc(C)cc4nc32)cc1OC	none
COc1ccccc1N1CCN(CCCOc2ccc(F)cc2)CC1	MITF primary 59.9 | MITF inh conf inactive | AS interf ctr inactive
COc1ccc(C(=O)N/N=C(/C)c2ccc(OC)cc2OC)cc1	none
O=C(c1ccccc1[N+](=O)[O-])N(Cc1cccnc1)c1nc2ccc(F)cc2s1	none
CCOC(=O)c1sc2nc(Cc3ccccc3)nc(NCC3CCCO3)c2c1C (configuration not stated)	none
CCC(C)NC1CCN(c2ccc(NC(=O)c3ccc(OC)cc3)cc2)CC1 (configuration not stated)	none
Cc1cc([N+](=O)[O-])ccc1NC(=O)Cc1ccc(F)cc1	none
CC1c2cccn2CCN1S(=O)(=O)c1c(Cl)cccc1Cl (configuration not stated)	none
C(=C\c1ncc2ccccn12)/c1ccccc1	MITF primary 56 | MITF inh conf inactive | AS interf ctr inactive
O=C(NCCc1ccncc1)c1csc(-n2cccc2)n1	MITF primary 52.0 | MITF inh conf inactive | AS interf ctr inactive
COc1ccccc1NC(=O)N1CCN(C)CC1	MITF primary 51.6 | MITF inh conf inactive | AS interf ctr inactive
COc1ccccc1N1C(=O)c2cccc3c(N(C)CCO)ccc(c23)C1=O	MITF primary 74 | MITF inh conf inactive | AS interf ctr inactive
Cc1ccc2cc3cc(C(=O)N4CCC5(CC4)OCCO5)sc3nc2c1	none
CCCOc1ccc(C(Nc2ccccn2)c2ccc3cccnc3c2O)cc1 (configuration not stated)	none
C=COCCCNc1ncnc2sc(-c3ccccc3)cc12	MITF primary 61 | MITF inh conf inactive | AS interf ctr inactive
CCCCNC(C)C1COc2ccccc2O1 (configuration not stated)	none
Cc1ccc(-c2cnc3ccc(NC4CCC(O)CC4)nn23)cc1C (configuration not stated)	none
CCc1ccccc1NC(=O)CCC(=O)OCC(=O)c1ccc([N+](=O)[O-])cc1	none
O=C(O)CN1C(=O)/C(=C\c2cc(Cl)ccc2O)SC1=S	none
CCN(CC)C(=O)C[n+]1csc2ccccc21	none
O=C1OC(c2cccc(Cl)c2)=N/C1=C\c1ccccc1I	none
COc1ccc(CN2CCN(Cc3ccc(SC)cc3)CC2)c(OC)c1	MITF primary 70 | MITF inh conf inactive | AS interf ctr inactive
CC1CCN(S(=O)(=O)c2cccc3c(S(=O)(=O)N4CCC(C)CC4)cccc23)CC1	none
CCOC(=O)c1cccc(Nc2nc(-c3ccccc3Cl)nc3ccccc23)c1	none
Cc1sc2ncn(C)c(=O)c2c1-c1ccccc1	none
CC(Oc1ccc(Br)cc1)C(=O)NNC(=S)NC(=O)c1cc2cc(Br)ccc2oc1=O (configuration not stated)	none
CCOC(=O)c1ccc(NC(=O)c2c(O)c3cccc4c3n(c2=O)CCC4)cc1	none
Cc1c(NC(=S)NC(=O)/C=C/c2ccco2)cccc1C(=O)O	MITF primary 67.3 | MITF inh conf 60.3 | AS interf DR inactive | AS interf ctr inactive
Cc1ccc(-c2[nH]ncc2CN2CCN(C)CC2)cc1	MITF primary 69 | MITF inh conf inactive | AS interf ctr inactive
COc1ccc2cc(/C=N/Nc3ccc(S(=O)(=O)O)cc3)ccc2c1	MITF primary 66 | MITF inh conf inactive | AS interf ctr inactive
O=C(NC1CCCC1)C1CCC(=O)N1C1CCCCC1 (configuration not stated)	none
O=C(c1ccncc1)N1CCN(Cc2ccc3c(c2)OCO3)CC1	MITF primary 86.6 | MITF inh conf inactive | AS interf ctr inactive
Cc1ccc(-n2c(SCC(=O)Nc3cc(C)on3)nc3c(sc(=S)n3-c3cc(C)ccc3F)c2=O)cc1	none
Cc1nc2sccn2c1/C=C(\C#N)c1nc2ccccc2s1	none
COc1ccc(-c2nnc(SCC(=O)c3ccccc3F)o2)cc1	none
CC(NC(=O)C1CCNCC1)c1ccccc1 (configuration not stated)	MITF primary 51 | MITF inh conf inactive | AS interf ctr inactive
COc1ccc(/C=N/Nc2nncc(-c3ccccc3)n2)cc1Br	MITF primary 65 | MITF inh conf inactive | AS interf ctr inactive
O=[N+]([O-])c1ccc(O)c2ncccc12	MITF primary 73 | MITF inh conf 83 | AS interf ctr 101
O=C(O)CN(c1ccc2c(c1)OCO2)S(=O)(=O)c1ccc2[nH]c(=O)c(=O)[nH]c2c1	none
Cc1ccc(CC2(CCC(=O)NC(c3ccccc3)c3ccncc3)CCC(=O)N2)cc1 (configuration not stated)	none
CCCCC(=O)N1c2cc(C)ccc2C2=C(SC(C(=O)OC)=C(C(=O)OC)C23SC(C(=O)OC)=C(C(=O)OC)S3)C1(C)C	none
COc1ccc(CN2CCN(Cc3ccccc3C(F)(F)F)CC2)c(OC)c1OC	MITF primary 59 | MITF inh conf inactive | AS interf ctr inactive
O=C1N[C@@H](Cc2ccc(O)cc2)C(=O)N2CCN(C(=O)NCc3ccccc3)C[C@H]12	MITF primary 64 | MITF inh conf 69 | AS interf DR inactive | AS interf ctr inactive
CCS(=O)(=O)N1CCN(Cc2cccc(OC)c2)CC1	MITF primary 56.5 | MITF inh conf inactive | AS interf ctr inactive
O=S(=O)(c1ccc(Br)cc1)n1c(SCc2cccc(F)c2)nc2ccccc21	MITF primary 110.0 | MITF inh conf inactive | AS interf ctr inactive
